This is a sample that favours compounds with a hit; in the whole collection about 15% have one here.
Pf growth 96h: Primary qHTS for delayed death inhibitors of the malarial parasite plastid, 96 hour incubation. Potency, µM (top dose mostly 28.7 µM), without a hit: at the top dose activity change, negative = inhibition, most hits filed as inhibitors. P. falciparum luciferase reporter growth, 96 h. 320,000 tested, 6.9% active. AID 504834, 2011; further: potency means the concentration at half of the fitted maximal effect; on the % scale 0 is the no-effect control and ±100 the full control effect
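P. falciparum expressing integrated firefly luciferase grown in erythrocytes (2% hematocrit, 0.05% parasitemia final) with compounds for 96 hours at 37 C, 5% CO2. Growth inhibition read as loss of luminescence after adding luciferase detection reagent.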
Sm TGR inh: qHTS Assay for the Inhibitors of Schistosoma Mansoni Peroxiredoxins. Schistosoma mansoni thioredoxin glutathione reductase (TGR), Q962Y6. purified TGR, DTNB reduction, TNB absorbance 405 nm. Potency, µM (top dose mostly 114 µM), for the others: at the top dose activity change, negative = inhibition, usual class: inhibitors. 360,000 tested, 3% active. AID 485364, 2010; further: potency means the concentration at half of the fitted maximal effect; on the % scale 0 is the no-effect control and ±100 the full control effect; nearly all actives have a fitted effect of over 60% in size
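Kinetic colorimetric format: TGR-catalysed, NADPH-driven DTNB reduction monitored via TNB absorbance. Enzyme dispensed at 20 nM; compound exposure 15 min at room temperature before reaction start.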
HCMV inh: qHTS Assay for inhibitors of the human cytomegalovirus (HCMV); HFF cells, HCMV-luciferase reporter, 72 h; active compounds read low; activity change, negative = inhibition, % at 57.5 µM; 410,000 tested, 4.5% active; AID 1259415, 2018; in the data active means activity change below about -60%; inconclusive means no clear call, values can overlap the other calls; inactive means above about -39%; further: on the % scale 0 is the no-effect control and ±100 the full control effect
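Human foreskin fibroblasts infected with luciferase-reporter HCMV at MOI 1 PFU/cell, compounds at two doses. Luciferase measured 72 h post infection; normalized to buffer-only basal and Salinomycin (10uM) controls.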
HCV inh: qHTS Assay for Inhibitors of Hepatitis C Virus (HCV). AID 651820, 2012. Potency, µM (series often up to 41.8 µM), without a hit: top-dose activity change, negative = inhibition, actives largely listed as inhibitors. Huh7.5.1 HCVcc-Cre infection, luciferase reporter, 44 h. 340,000 tested, 3.4% active; further: potency means the concentration at half of the fitted maximal effect; on the % scale 0 is the no-effect control and ±100 the full control effect
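Seed cells (1,000/well) for 4 h; treat with compound and infect with HCVcc-Cre, moi about 0.5. Incubate 44 h, then detect luciferase activity.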
SARS PLP yeast: qHTS of Yeast-based Assay for SARS-CoV PLP | S. cerevisiae expressing SARS-CoV PLpro, growth rescue | Potency, µM (series often up to 32.9 µM), for the others: at the top dose activity, positive = growth rescue, actives largely listed as activators | 330,000 tested, 0.19% active | AID 485353, 2010; calls by dose curve; further: potency means the concentration at half of the fitted maximal effect; 0% is about no effect; nearly all actives have a fitted effect of over 55% in size
Pf growth 48h: Primary qHTS for delayed death inhibitors of the malarial parasite plastid, 48 hour incubation | P. falciparum luciferase growth in erythrocytes, 48 h | Potency, µM (series often up to 28.7 µM), for inactives: at the top dose activity change, negative = inhibition, usual class: inhibitors | 310,000 tested, 5.9% active; further: potency means the concentration at half of the fitted maximal effect; on the % scale 0 is the no-effect control and ±100 the full control effect
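Cell-based growth assay: transgenic P. falciparum expressing firefly luciferase, cultured in red cells within RPMI 1640 containing 0.5% w/v Albumax, 24 mM bicarbonate and gentamycin. A drop in luciferase activity indicates inhibition.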
* marks the source's active call; other numbers are inactive results. Unless noted, the call rests on the fitted dose curve; in most records, active means well fitted curve in the direction sought with a large enough effect; inconclusive means small, poorly fitted or top-dose-only effect, or another doubt; inactive means no such curve, though single readings can be large; an effect the other way counts as inactive or inconclusive.

How did COc1ccc(-c2nn(-c3ccccc3)cc2C(=O)NC2CCCCC2C)cc1 (stereo unspecified) do in these assays?
Pf growth 96h: inconclusive; Sm TGR inh: -6%; HCMV inh: -23; HCV inh: -21%; SARS PLP yeast: -3%; Pf growth 48h: inconclusive

What do the screens show for `C=CCn1c(C)nc2ccccc2c1=O`?
Pf growth 96h: 13%; Sm TGR inh: 2%; HCMV inh: 27; HCV inh: 13%; SARS PLP yeast: -1%; Pf growth 48h: 22%

How did COc1cccc(CNC(=O)[C@@H](C)N2C(=O)N3CCc4c([nH]c5ccc(OC)cc45)C3(C)C2=O)c1 (stereo partly specified) do in these assays?
Pf growth 96h: inconclusive; Sm TGR inh: -15%; HCMV inh: -32; HCV inh: 8.9µM*; SARS PLP yeast: -2%; Pf growth 48h: -50%

How did Cc1ccc(CNC(=O)c2ccc(N3CCC4(CC3)CC(c3cccc(Br)c3)=NO4)c(NC(=O)c3ccc(Br)cc3)c2)cc1 do in these assays?
HCMV inh: 2; HCV inh: 2%; SARS PLP yeast: 6%

How did CCCCCCCC(=O)Nc1cc(C(=O)NCCC)ccc1N1CCC2(CC1)CC(c1ccccc1)=NO2 do in these assays?
Pf growth 96h: 7.4µM*; Sm TGR inh: 0%; HCMV inh: -3; HCV inh: 12%; SARS PLP yeast: 13%; Pf growth 48h: inconclusive

How did CS(=O)(=O)c1ccc(NC(=O)c2cccc(S(=O)(=O)N3CCN(Cc4ccccc4)CC3)c2)cc1 do in these assays?
Pf growth 96h: 9.3µM*; Sm TGR inh: 7%; HCMV inh: inconclusive; HCV inh: 10µM*; SARS PLP yeast: 2%; Pf growth 48h: inconclusive

Results for O=C(CN1CCN(c2ccccc2O)CC1)Nc1ccc2c(c1)CCC2 ?
Pf growth 96h: inconclusive; Sm TGR inh: 0%; HCMV inh: 59; HCV inh: 6%; SARS PLP yeast: 13%; Pf growth 48h: inconclusive

Results for COc1cc(Cn2c3ccc(NC(=O)CCc4ccc(O)cc4)cc3c(=O)n2C)ccc1F ?
HCMV inh: -9

What do the screens show for `O=C1N/C(=N\N=C\c2cccs2)SC1Cc1ccc(Cl)cc1` (stereo unspecified)?
Pf growth 96h: 0.74µM*; Sm TGR inh: -3%; HCMV inh: -34; HCV inh: 2%; SARS PLP yeast: 9%; Pf growth 48h: inconclusive

Results for Cc1ccccc1OCC(=O)Nc1ccc2c(c1)C(=O)N(CCC(=O)O)C2=O ?
Pf growth 96h: 0%; Sm TGR inh: -25%; HCMV inh: -2; HCV inh: 2%; SARS PLP yeast: -7%; Pf growth 48h: 26%

Results for Cc1[nH]c(=O)[nH]c(=O)c1CCSSCCc1c(C)[nH]c(=O)[nH]c1=O ?
HCMV inh: 17

How did CCOC(=O)/C=C/C(=O)OCC(=O)Nc1ccc(Cl)cc1Cl do in these assays?
Pf growth 96h: 6%; Sm TGR inh: 11µM*; HCMV inh: 44; HCV inh: 15%; SARS PLP yeast: 0%; Pf growth 48h: -11%

Results for COc1ccc(-n2ncc(C(C)NS(=O)(=O)c3ccc(C)s3)c2C)cc1 (stereo unspecified) ?
Pf growth 96h: 8.3µM*; Sm TGR inh: 4%; HCMV inh: -21; HCV inh: 0%; SARS PLP yeast: 1%; Pf growth 48h: 7%

What do the screens show for `O=C(c1ccc(N2CCCC2)c([N+](=O)[O-])c1)N1CCN(S(=O)(=O)c2ccc(Cl)cc2)CC1`?
Pf growth 96h: inconclusive; Sm TGR inh: -8%; HCMV inh: -3; HCV inh: -15%; SARS PLP yeast: -1%; Pf growth 48h: inconclusive

How did COc1ccccc1NC(=O)C(C)Sc1nnnn1C (stereo unspecified) do in these assays?
Pf growth 96h: 12µM*; Sm TGR inh: 0%; HCMV inh: 35; HCV inh: 11%; SARS PLP yeast: 3%; Pf growth 48h: 15%

What do the screens show for `CCOc1cc(NC(=S)NC)c(OCC)cc1NC(=O)c1ccc(OC)cc1`?
Pf growth 96h: 28%; Sm TGR inh: -30%; HCMV inh: inconclusive; HCV inh: inconclusive; SARS PLP yeast: -1%; Pf growth 48h: -15%

How did CC(=O)Nc1ccc(S(=O)(=O)N2CCN(Cc3csc(C)n3)CC2)cc1 do in these assays?
Pf growth 96h: 0%; Sm TGR inh: 6%; SARS PLP yeast: -2%; Pf growth 48h: 0%

What do the screens show for `O=C(O)c1cccc2c1C(=O)c1ccccc1-2`?
Pf growth 96h: 5%; Sm TGR inh: -14%; HCMV inh: 35; HCV inh: 21%; SARS PLP yeast: 0%; Pf growth 48h: -1%

How did O=C(CSc1nc2sc3c(c2c(=O)n1-c1ccccc1)CCCC3)NCc1ccco1 do in these assays?
Pf growth 96h: inconclusive; Sm TGR inh: -11%; HCMV inh: -93*; HCV inh: 1%; SARS PLP yeast: 5%; Pf growth 48h: -6%

What do the screens show for `CC1CCCCN1S(=O)(=O)c1ccc(C(=O)N2CCOCC2)cc1` (stereo unspecified)?
Pf growth 96h: -17%; Sm TGR inh: 8%; HCMV inh: -2; HCV inh: -8%; SARS PLP yeast: 3%; Pf growth 48h: -9%

How did CCOC(=O)C(=CNNc1c(C)csc1C(=O)OC)C(=O)OCC do in these assays?
Pf growth 96h: 0%; Sm TGR inh: 56µM*; HCMV inh: -10; HCV inh: -18%; SARS PLP yeast: 0%; Pf growth 48h: -26%

What do the screens show for `Cc1ccc(-c2cn3c(n2)sc2cc(C(=O)NC(C)C45CC6CC(CC(C6)C4)C5)ccc23)cc1` (stereo unspecified)?
Sm TGR inh: 1%

Results for O=S(=O)(Nc1cc(Cl)cc(Cl)c1)N1CCOCC1 ?
Pf growth 96h: 3%; Sm TGR inh: 2%; HCMV inh: -23; HCV inh: 16%; SARS PLP yeast: 1%; Pf growth 48h: 4%

What do the screens show for `CC1(C)CC(=O)c2cnc(N3CCc4ccccc43)nc2C1`?
Pf growth 96h: 185%; Sm TGR inh: 15%; HCMV inh: 40; HCV inh: -18%; SARS PLP yeast: 0%; Pf growth 48h: 189%

Results for COc1cccc([C@@H]2Oc3ccc(OC)cc3C(=O)[C@H]2O)c1 ?
Pf growth 96h: 3.7µM*; Sm TGR inh: 2%; HCV inh: inconclusive; SARS PLP yeast: -3%; Pf growth 48h: -22%

What do the screens show for `O=C(CSc1nnc(-c2ccccc2)n1Cc1ccco1)Nc1ccc(S(=O)(=O)N2CCCC2)cc1`?
Pf growth 96h: inconclusive; Sm TGR inh: -22%; HCMV inh: -16; HCV inh: 14µM*; SARS PLP yeast: 1%; Pf growth 48h: inconclusive

How did O=C(NC(=S)NCc1ccccc1)C1CC1 do in these assays?
Pf growth 96h: 8%; Sm TGR inh: -15%; HCMV inh: inconclusive; HCV inh: 10%; SARS PLP yeast: 1%; Pf growth 48h: 30%

How did O=C(NCCc1ccccc1)C1CCN(S(=O)(=O)c2cccc3nonc23)CC1 do in these assays?
Pf growth 96h: 39%; Sm TGR inh: 0%; HCMV inh: 1; HCV inh: 9%; SARS PLP yeast: -3%

Screening results (PubChem)
